The values below come from paper PMC6212790, “How bacterial xenogeneic silencer rok distinguishes foreign from self DNA in its resident genome”.

Whole data set: some 33,000 sequences, median “e-score” near -0.037, cut for the highest 2% near 0.34. Many of the other results were omitted from the sample, so the highest values are more common in it than they were.

The assay deals with T1, GST-Rok (full length) (Bacillus subtilis subsp. subtilis str. …, UniProt O34857 1-191).
T1 sequence: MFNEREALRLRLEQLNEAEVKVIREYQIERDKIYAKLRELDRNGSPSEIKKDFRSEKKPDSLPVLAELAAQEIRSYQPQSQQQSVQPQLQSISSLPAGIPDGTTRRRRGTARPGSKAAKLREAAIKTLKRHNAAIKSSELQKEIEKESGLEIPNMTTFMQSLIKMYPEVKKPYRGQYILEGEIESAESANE
In words: protein binding microarray; Rok is a gene silencer of Bacillus subtilis; high values mean tight binding. The note with it: protein: recombinant; tags: GST (pTH5325, pDEST15-Magic modified); dsDNA, one strand shown. In outline: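 Every oligonucleotide joins a 25-mer constant primer to a 35-mer variable part drawn from a de Bruijn sequence of order 10, so each non-palindromic 8-mer appears at least 32 times and each palindromic 8-mer 16 times. The preference for every 8-mer is reported as a unitless, rank-based enrichment score (E-score). This score spans 0.5 for the most favored 8-mer to −0.5 for the most disfavored.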
As to CAATGGAG, the binding signal was -0.17 E-score. As for ATTTTCTG, the figure is -0.139 E-score. Take ACGGACAC: the binding signal turned out to be -0.126 E-score. As for ATCTTTAA, the binding signal is 0.0286 E-score. As for GAACTTCA, the binding signal was determined as 0.0379 E-score. With CTCCGAAA, the binding signal was found to be -0.0499 E-score. In the case of GATCAATA, the binding signal came to 0.157 E-score. As for CGGACTCA, the binding signal amounted to -0.0715 E-score. Turning to CGCCCTTA, the binding signal was -0.158 E-score. For the sequence ATATACCG, the binding signal was 0.385 E-score. Consider GGCTTTAC, for which the binding signal is 0.00573 E-score. For the sequence GCTAGATA, the binding signal was found to be 0.342 E-score. Regarding AAATGATC, the binding signal was determined as 0.143 E-score. For the sequence ATTATTAA, the binding signal came out at 0.0696 E-score.

ATATTTAC: the binding signal was 0.379 E-score. Consider GCGCATAC, for which the binding signal came out at 0.0802 E-score. Consider GGTGTCGA, for which the binding signal came to -0.128 E-score. On to CTATCCTA, for which the binding signal worked out at 0.0781 E-score. Consider CGTATACA, for which the binding signal was 0.227 E-score. Turning to ATGTAGTG, the binding signal is 0.211 E-score.

With CTCGAGCA, the binding signal was found to be -0.112 E-score. CAAGTATA: the binding signal was 0.204 E-score. For the sequence AGTAGTAA, the binding signal worked out at 0.384 E-score. As for AAATCTAG, the binding signal came to 0.35 E-score. In the case of AGGTCCAG it was -0.187 E-score; in that of ACTATAGC, 0.164 E-score. CTAGATGA: the binding signal came out at 0.0637 E-score.

As for ATTCTACA, the binding signal amounted to 0.42 E-score. In the case of AATTTTAC it was 0.355 E-score; in that of AAATCTAT, 0.315 E-score; in that of GGAATATA, 0.366 E-score.

As for AATACTCA, the binding signal is 0.174 E-score.

For the sequence AAGTGGAG, the binding signal came out at -0.191 E-score. In the case of ATACTATC it was 0.378 E-score. On to CCTAAACC, for which the binding signal was determined as -0.152 E-score. For CAACCGGC, the binding signal worked out at -0.0977 E-score.

Take TGAACTAA: the binding signal is 0.0469 E-score.

For the sequence AAGTAGAG, the binding signal is 0.104 E-score. As for GCTAGTAA, the figure is 0.294 E-score; as for CGATAGTA, 0.384 E-score. As for TAGTTTCA, the figure is 0.392 E-score. Take GCTAGACA: the binding signal turned out to be 0.0674 E-score. As for TAGCAGCA, the figure is 0.0346 E-score.

GGATAGAA: the binding signal amounted to 0.171 E-score. As for GTAGTTTA, the figure is 0.382 E-score; as for CAGTACTA, 0.279 E-score; as for AATACATG, 0.108 E-score. As to AATTGACT, the binding signal turned out to be 0.16 E-score. As to ATTTTAAA, the binding signal came out at 0.126 E-score. As to CTGCGAGA, the binding signal came to -0.11 E-score.

For CTTTCTTC, the binding signal amounted to -0.0764 E-score.

Consider AGACGCTG, for which the binding signal was -0.151 E-score.

With GACTAGTC, the binding signal was found to be 0.224 E-score. As for TACAACTA, the binding signal was 0.368 E-score. For GCACTACC, the binding signal is -0.000872 E-score. In the case of GGATGTTA, the binding signal is 0.0229 E-score. Take ACAGCATG: the binding signal stood at 0.0491 E-score. In the case of GTTATTGA it was 0.0636 E-score; in that of TTCCCCAA, -0.0604 E-score. As for ACCTATGG, the binding signal came to -0.177 E-score.

With ATAGTTTC, the binding signal amounted to 0.398 E-score.

Take GCGACTTA: the binding signal turned out to be 0.0295 E-score. In the case of CCTAATTA it was 0.228 E-score; in that of GCAGACGC, -0.181 E-score. Turning to GCAAAAAC, the binding signal was 0.0325 E-score. For AAATTACA, the binding signal was 0.301 E-score.

Consider ACTAGTAG, for which the binding signal turned out to be 0.426 E-score. CTTTACGC: the binding signal worked out at 0.177 E-score. Regarding ATATGTAG, the binding signal came out at 0.391 E-score. Regarding TCGAAGCA, the binding signal came out at -0.0477 E-score. For the sequence CTAAAAAC, the binding signal came out at 0.082 E-score. With CCGAATAG, the binding signal came out at -0.00823 E-score. For ATAATTTC, the binding signal came to 0.351 E-score. As for AAATATAC, the figure is 0.376 E-score. Turning to ATATACAC, the binding signal was 0.339 E-score. Consider GAAGTTGC, for which the binding signal is 0.0518 E-score. For ACCTACAG, the binding signal is 0.0467 E-score.

For ACCTACCT, the binding signal came to 0.271 E-score. Take CCTAGGTA: the binding signal is 0.0506 E-score. For CTAACTAA, the binding signal was 0.29 E-score.

In the case of AAGTAATA, the binding signal is 0.275 E-score. On to ACCGCCAC, for which the binding signal was found to be -0.135 E-score.

As for AAAAGCGC, the binding signal was -0.0281 E-score. AGTGATTG: the binding signal amounted to -0.118 E-score. In the case of CGAATCTA it was 0.305 E-score; in that of CCACTAGC, -0.055 E-score. On to ATTTACAG, for which the binding signal is 0.24 E-score.

TAGAAGAA: the binding signal is 0.109 E-score.

Take AATGGTAT: the binding signal was 0.309 E-score. On to CAACTTTC, for which the binding signal came to 0.15 E-score. As to AACGACCG, the binding signal was -0.0771 E-score. For ATATACTC, the binding signal is 0.288 E-score. In the case of AATAGTAA it was 0.325 E-score. Turning to ACTATACA, the binding signal came to 0.322 E-score. For TAGTATAA, the binding signal is 0.404 E-score.

GGGTAGAC: the binding signal is -0.127 E-score. As to CCACTGAA, the binding signal stood at -0.106 E-score.

ATTAGCAA: the binding signal was 0.0548 E-score.

Take CACTACTA: the binding signal turned out to be 0.354 E-score. In the case of CGTTCGGA it was -0.107 E-score. As for AACTAATA, the binding signal came to 0.357 E-score. In the case of ATAGTTGG it was 0.0271 E-score; in that of GTATATCA, 0.208 E-score. Turning to AATAAATG, the binding signal was 0.295 E-score.

In the case of GACAAATC, the binding signal amounted to -0.0534 E-score. As for ACCTACTA, the figure is 0.372 E-score; as for TACCGAAA, 0.225 E-score. On to ACTAAATG, for which the binding signal was 0.277 E-score. On to GATACAGA, for which the binding signal was found to be -0.0115 E-score. On to CTTATTGA, for which the binding signal stood at -0.157 E-score. As for ATAAATTC, the figure is 0.221 E-score. For the sequence CCATGTAC, the binding signal is 0.193 E-score. AGTAGTTG: the binding signal stood at 0.388 E-score. Turning to CATTTGCG, the binding signal was -0.059 E-score.

Take ACAGAGGC: the binding signal is -0.125 E-score. For the sequence CAAATTAC, the binding signal was determined as 0.356 E-score. For the sequence TAATTAAA, the binding signal was determined as 0.259 E-score. In the case of ACCGTACT, the binding signal was 0.0822 E-score. In the case of ACTATTGG it was 0.208 E-score. Regarding CTCTACAC, the binding signal is 0.0962 E-score. As for GGTAATTA, the figure is 0.375 E-score. ATTACTAA: the binding signal was found to be 0.357 E-score. Consider ACAACTAG, for which the binding signal stood at 0.351 E-score. As for CATCTTAG, the figure is 0.118 E-score; as for AATTGGTA, 0.339 E-score; as for GCAACTAC, 0.308 E-score. With CAGTACTG, the binding signal was 0.0294 E-score. For GTAAACGA, the binding signal worked out at -0.0497 E-score.

TGTCCAAA: the binding signal was 0.0695 E-score. In the case of ATACTAAC, the binding signal is 0.199 E-score. As for CACTAGTA, the figure is 0.205 E-score. As for CATGTAGC, the binding signal was found to be 0.384 E-score. Consider AATTTATG, for which the binding signal was 0.283 E-score. As to CGTTTGTA, the binding signal was 0.138 E-score.

For the sequence ACTTGATG, the binding signal was -0.00809 E-score. Regarding ACCGGCAA, the binding signal was -0.0643 E-score. For ACTAGATC, the binding signal is 0.327 E-score. Turning to AAATTTAT, the binding signal worked out at 0.351 E-score.

For CGGAGGAA, the binding signal amounted to -0.194 E-score. As to TAAGCTGA, the binding signal is -0.0981 E-score. As for GATCTCAA, the figure is -0.162 E-score; as for ATATCGAT, 0.316 E-score. For the sequence CATTTTAC, the binding signal turned out to be 0.349 E-score. Turning to ATGATATA, the binding signal was 0.389 E-score. CTAAAATA: the binding signal was determined as 0.262 E-score. As for GAACTGAA, the figure is -0.118 E-score; as for CTGCGCTA, -0.143 E-score; as for TTATTGAA, -0.0458 E-score. Take CGGTAGTC: the binding signal was 0.173 E-score. With CATAGAAA, the binding signal was 0.129 E-score. For the sequence CTTAGCAC, the binding signal was -0.0712 E-score.

Regarding CCGTACAA, the binding signal is 0.188 E-score. On to ATCTCTAC, for which the binding signal came out at 0.0894 E-score. Consider CCCGGTAG, for which the binding signal was -0.134 E-score. Regarding ATGCTAGC, the binding signal came out at 0.313 E-score. Take ACTAATTG: the binding signal came to 0.184 E-score.

On to GTGACAAC, for which the binding signal is -0.0442 E-score. AACTAGTT: the binding signal is 0.441 E-score. On to GCTGTGAC, for which the binding signal amounted to -0.0172 E-score.

Take GAGCTGCA: the binding signal came to -0.0813 E-score.

As to TATTGCAA, the binding signal was 0.253 E-score. In the case of CCTAGATA it was 0.101 E-score. ATCTACAA: the binding signal was 0.276 E-score. In the case of GGATAGTA it was 0.208 E-score.

As for CCTATCTC, the binding signal was 0.168 E-score. In the case of AATACTTC, the binding signal is 0.235 E-score. Consider GAGTACTA, for which the binding signal is 0.13 E-score. Take GCGATATA: the binding signal stood at 0.342 E-score. In the case of GTCTACCA it was 0.0944 E-score; in that of GTATACAA, 0.308 E-score; in that of AGTATAAA, 0.278 E-score. For the sequence TCCGTAGA, the binding signal was 0.118 E-score.
